Reference: the supplement of paper PMC9694430
Values joined by “and” are separate entries in the source; they are usually repeats but may differ in a detail not shown here. Equal values may be shown once. Where a name gives a salt, the structure may show the parent alone.

Assays:
Experiment in all cases: thermal shift delta Tm vs DMSO control; higher = stronger stabilization (binding)
Conditions in all cases: 12.5 µM; protein concentration 2 µM
LOC_OS02G45750-cb003 = system: LOC_OS02G45750-cb003
Method in brief: (§1)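 Purified, E. coli-expressed rice kinase domain constructs were tested by differential scanning fluorimetry in 96-well plates: 19.5 μl of 2 μM kinase in 100 mM potassium phosphate pH 7.5, 150 mM NaCl, 10% glycerol, 5 × SYPRO Orange, plus compound in DMSO. Fluorescence was read from 25°C to 95°C at 0.05°C/s. Melting temperatures came from Boltzmann fits, and the shift is the triplicate mean relative to protein with DMSO alone.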

LOC_OS02G54510-cb004 = system: LOC_OS02G54510-cb004
Method in brief: as §1

LOC_OS03G04050-cb001 = system: LOC_OS03G04050-cb001
Method in brief: as §1

LOC_OS03G12390-cb001 = system: LOC_OS03G12390-cb001
Method in brief: as §1

LOC_OS03G27990-cb004 = system: LOC_OS03G27990-cb004
Method in brief: as §1

LOC_OS03G50450-cb001 = system: LOC_OS03G50450-cb001
Method in brief: as §1

LOC_OS03G50810-cb003 = system: LOC_OS03G50810-cb003
Method in brief: as §1

LOC_OS04G35114-cb001 = system: LOC_OS04G35114-cb001
Method in brief: as §1

LOC_OS04G38480-cb003 = system: T1, LOC_OS04G38480-cb003
T1 sequence (whole entry): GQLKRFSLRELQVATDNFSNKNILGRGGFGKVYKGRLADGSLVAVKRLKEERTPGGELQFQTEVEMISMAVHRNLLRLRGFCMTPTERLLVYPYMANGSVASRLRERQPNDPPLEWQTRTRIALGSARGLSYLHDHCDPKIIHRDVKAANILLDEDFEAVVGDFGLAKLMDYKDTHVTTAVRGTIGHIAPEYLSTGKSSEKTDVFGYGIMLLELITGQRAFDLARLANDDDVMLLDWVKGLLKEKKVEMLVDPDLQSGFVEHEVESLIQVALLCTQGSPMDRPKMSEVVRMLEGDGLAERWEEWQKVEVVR
Method in brief: as §1

LOC_OS04G41100-cb001 = system: T2, LOC_OS04G41100-cb001
T2 sequence (whole entry): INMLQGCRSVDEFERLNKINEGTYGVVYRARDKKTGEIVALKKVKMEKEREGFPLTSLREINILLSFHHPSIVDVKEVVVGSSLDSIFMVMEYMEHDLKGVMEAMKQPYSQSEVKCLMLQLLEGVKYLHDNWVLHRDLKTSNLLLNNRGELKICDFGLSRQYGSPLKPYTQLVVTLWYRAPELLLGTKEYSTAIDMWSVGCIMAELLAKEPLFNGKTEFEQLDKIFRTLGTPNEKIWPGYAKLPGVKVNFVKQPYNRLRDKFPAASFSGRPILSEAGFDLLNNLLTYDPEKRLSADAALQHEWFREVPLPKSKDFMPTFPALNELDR
Method in brief: as §1

SMILES | thermal shift delta Tm (LOC_OS02G45750-cb003) | thermal shift delta Tm (LOC_OS02G54510-cb004) | thermal shift delta Tm (LOC_OS03G04050-cb001) | thermal shift delta Tm (LOC_OS03G12390-cb001) | thermal shift delta Tm (LOC_OS03G27990-cb004) | thermal shift delta Tm (LOC_OS03G50450-cb001) | thermal shift delta Tm (LOC_OS03G50810-cb003) | thermal shift delta Tm (LOC_OS04G35114-cb001) | thermal shift delta Tm (LOC_OS04G38480-cb003) | thermal shift delta Tm (LOC_OS04G41100-cb001)
CNC(=O)c1nn(C)c2c1C(C)(C)Cc1cnc(Nc3ccc(N4CCN(C)CC4)cc3)nc1-2 | 7.62 °C | 0.71 °C | 0.62 °C | -0.14 °C | 1.08 °C | 0.91 °C | 4.16 °C | 7.06 °C | 1.96 °C | 0.65 °C
CO[C@H]1C[C@@H]2CC[C@@H](C)[C@@](O)(O2)C(=O)C(=O)N2CCCC[C@H]2C(=O)O[C@H]([C@H](C)C[C@@H]2CC[C@@H](OP(C)(C)=O)[C@H](OC)C2)CC(=O)[C@H](C)/C=C(\C)[C@@H](O)[C@@H](OC)C(=O)[C@H](C)C[C@H](C)/C=C/C=C/C=C/1C [Ridaforolimus (Deforolimus, MK-8669)] | 0.46 °C | -0.33 °C | 0.25 °C | 0.04 °C | 0.01 °C | -0.11 °C | -0.15 °C | 0.34 °C | 0.98 °C | 0.85 °C
Nc1ncc(-c2ccnc(Nc3ccncc3)n2)c(CC2CC2)n1 | 2.65 °C | 0.44 °C | 0.08 °C | 0.7 °C | 0.32 °C | 0.09 °C | 0.92 °C | 1.69 °C | 2.3 °C | 0.78 °C
CNC(=O)c1ccccc1Nc1cc(Nc2ccc(N3CCOCC3)cc2OC)ncc1C(F)(F)F | 5.48 °C | 0.23 °C | 0.62 °C | 7.78 °C | 3.73 °C | 0.25 °C | 1.97 °C | 6.3 °C | 3.08 °C | 0.19 °C
O=C(NC1CCNCC1)c1n[nH]cc1NC(=O)c1c(Cl)cccc1Cl | 0.66 °C and 1.33 °C | 0.11 °C and 0.36 °C | 0.15 °C and 0.29 °C | 0.1 °C and 0.19 °C | 0.04 °C and 0.36 °C | 0.11 °C and 0.36 °C | 0.29 °C and 0.51 °C | 0.48 °C and 0.71 °C | 0.07 °C and 1.75 °C | 7.15 °C and 7.57 °C
COc1cc2c3cc1Oc1c(OC)c(OC)cc4c1[C@@H](Cc1ccc(O)c(c1)Oc1ccc(cc1)C[C@@H]3N(C)CC2)N(C)CC4 [Berbamine (dihydrochloride)] | 0 °C | -0.14 °C | 0.28 °C | -0.42 °C | -0.08 °C | 0.16 °C | -0.29 °C | 0.22 °C | 0.37 °C | 0.23 °C
CN1CCN(C2CCN(C(=O)Nc3cc(Oc4ccc(NC(=O)C5(C(=O)Nc6ccc(F)cc6)CC5)c(F)c4)ccn3)CC2)CC1 [Golvatinib (E7050)] | 0.4 °C | -0.38 °C | 0.26 °C | 0.04 °C | 0.36 °C | 0.52 °C | 0.33 °C | 0.27 °C | 1.71 °C | 1.78 °C
c1cn2cc(-c3ccc4cn[nH]c4c3)nc(Nc3ccc(N4CCOCC4)cc3)c2n1 [Entospletinib (GS-9973)] | 0.66 °C | 1.02 °C | 0.92 °C | 3.99 °C | 1.72 °C | 4.22 °C | 2.13 °C | 2.13 °C | 2.56 °C | 1.01 °C
N#Cc1c(O)c2c(-c3ccc(-c4ccccc4O)cc3)csc2[nH]c1=O | 1.29 °C | 0.51 °C | 0.84 °C | 0.75 °C | 0.45 °C | 0.66 °C | 0.88 °C | 0.58 °C | 1.99 °C | 0.62 °C
NC(=O)Nc1cc(-c2cccc(F)c2)sc1C(=O)N[C@H]1CCCNC1 | 1.81 °C | 1.91 °C | 0.72 °C | 2.87 °C | 3.23 °C | 3.98 °C | 4.12 °C | 2.52 °C | 2.65 °C | 0.96 °C
CN1CC[C@H](c2c(O)cc(O)c3c(=O)cc(-c4ccccc4Cl)oc23)[C@H](O)C1 [Flavopiridol HCl] | 1.65 °C | 0.99 °C | 0.18 °C | 2.02 °C | 1.25 °C | 0.4 °C | 0.81 °C | 1.99 °C | 1.82 °C | 0.56 °C
CCCCCCCCCCCCCCCCn1cc[n+](Cc2ccccc2)c1C | -1.15 °C | -1.83 °C | -4.41 °C | -3.77 °C | 0.11 °C | -1.25 °C | -4.07 °C | -2.5 °C | -5.2 °C | -1.35 °C
Cc1ccc(Nc2nccc(N(C)c3ccc4c(C)n(C)nc4c3)n2)cc1S(N)(=O)=O | 3.91 °C | 1.36 °C | 0.35 °C | 1.04 °C | 0.21 °C | 0.3 °C | 1.55 °C | 4.77 °C | 1.08 °C | 3.24 °C
NC(=O)c1cnc2[nH]ccc2c1N[C@@H]1[C@@H]2CC3C[C@H]1C[C@@](O)(C3)C2 | 8.38 °C | 2.49 °C | -0.03 °C | 7.42 °C | 4.38 °C | 3.97 °C | 4.9 °C | 3.87 °C | 2.99 °C | 1.15 °C
O=C(Nc1cccc(Nc2ncc(Br)c(NCCc3cnc[nH]3)n2)c1)N1CCCC1 | 9.57 °C | 1.18 °C | 0.77 °C | 2.81 °C | 1.73 °C | 6.39 °C | 5.57 °C | 5.16 °C | 2.86 °C | 2.52 °C
CC(C)(C#N)c1ccc(N2C(=O)OCc3cnc4ccc(-c5cnc6ccccc6c5)cc4c32)cc1 | 0.62 °C | 0.01 °C | 0.55 °C | 0.2 °C | 0.32 °C | 0.21 °C | 0.32 °C | 1.01 °C | 0.8 °C | 0.2 °C
COc1cc(Nc2ncc(F)c(Nc3ccc4c(n3)N(COP(=O)(O)O)C(=O)C(C)(C)O4)n2)cc(OC)c1OC [Fostamatinib (R788)] | 4.51 °C | 2.89 °C | 0.44 °C | 7.17 °C | 2.16 °C | 10.5 °C | 3.97 °C | 3.46 °C | 4.1 °C | 0.47 °C
